This is part of a sample that, as a whole, favours compounds with a hit. Of some 83,000 tested, about 20% had one in any assay.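 Method: cells in 96-well plates; compound added at one concentration; 48 h incubation; percent growth measured; values under 10 scored active.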 Unmarked numbers belong to inactive results. The source made the active and inactive calls.

The test system of this experiment is EKVX NSCLC. Briefly: NCI-60 one-dose screen, 48 h (100 = growth as untreated, 0 = no growth, -100 = all killed). The note with it: 10 µM unless noted.
Turning to `COc1ccc(NC(=O)c2sc3nc(C)c(C(O)c4ccc(OC)cc4)cc3c2N)cc1` (stereo not given), the growth was 47.9%.

As for `N#Cc1c(NC(=O)c2cccc(Br)c2)sc2c1CCCC2`, the growth was 92.3%.

As to `Clc1ccc(C2CC(c3cccc(Nc4ccncc4)c3)=NN2c2ccccc2)cc1` (stereo not given), the growth was 89.8%.

As for `O=C(OCc1nc2nc(Cl)nc(N3CCOCC3)c2[nH]1)n1ccnc1`, the growth is 62.1%.

For `CC(=O)O[C@]1(C(C)=O)CC[C@H]2[C@@H]3C=C(Cl)C4=CC(=O)CC[C@]4(C)[C@H]3CC[C@@]21C`, the growth is 107%.

On to `CC(=O)c1c[nH]c2ccc(-c3ccnc(Nc4ccc(NC(=O)C5CCCC5)c(CN5CCOCC5)c4)n3)cc12`, for which the growth is -47.3% (active).

For `O=C(N/N=C/c1cccnc1)c1ccccc1Nc1cccc(C(F)(F)F)c1`, the growth was 89.2%.

As to `CN1CCN(CCCOc2ccc3ncnc(Nc4ccc(Oc5cccc(C(F)(F)F)c5)c(Cl)c4)c3c2)CC1`, the growth was 36.6%.

For `CN(C)Cc1c(-c2ccccc2)[nH]c2ccccc12`, the growth is 92.3%.

Take `O=C(OC(OC(=O)c1cc(Cl)cc(Cl)c1)c1cccc2ccccc12)c1ccccc1` (stereo not given): the growth is 97.7%.

With `CCC(C)C(N)C(=O)NNc1n[nH]c(=S)n1N` (stereo not given), the growth is 95.5%.

Consider `CC[C@H](C)[C@@H]1NC(=O)[C@H](Cc2ccc(O)cc2)N(C)C(=O)[C@H](Cc2ccccc2)NC(=O)CN(C)C(=O)[C@@H]2CCCN2C(=O)[C@@H](Cc2ccccc2)N(C)C(=O)[C@H](CC(C)C)NC1=O`, for which the growth was -3.63% (active).

`C#CC(=O)Nc1cccc(Nc2nc3c(c(NCc4ccccc4)n2)CCCC3)c1`: the growth is -62.3% (active).

`CCCCCOc1ccc(/C=N/Nc2cc(C)nc3ccc(Br)cc23)cc1`: the growth was 76.3%.

On to `COc1ccc(OC)c(/C=C/[C@H]2O[C@@H](C)[C@H](O)[C@@H]2O)c1`, for which the growth is 107%.

Turning to `COc1ccc(C(=O)c2cc(C)c(OC)c(C)c2)c(OC)c1O`, the growth was 59.2%.

On to `C=C1C(=O)O[C@H]2[C@H]1CC/C(CNC(=O)/C=C/c1ccc(Br)cc1)=C\CC[C@@]1(C)O[C@@H]21`, for which the growth is -47.8% (active).

Turning to `O=C(c1ccccc1)N1N=C(c2ccc(-n3ccc(C(F)(F)F)n3)cc2)CC1c1ccc[nH]1` (stereo not given), the growth is 88.9%.

In the case of `CS(=O)(=O)Nc1cc(-c2ccc3ncnc(Nc4ccc5[nH]ncc5c4)c3c2)cnc1Cl`, the growth is 62.3%.

For the molecule `Nc1ncc(C#Cc2cncc(NC(=O)c3cccc(C(F)(F)F)c3)c2)c2cccnc12`, the growth is 81.6%.

In the case of `CCOC(=O)Oc1c(OC)cc(C(=O)O[C@@H]2C[C@@H]3CN4CCc5c([nH]c6cc(OC)ccc56)[C@H]4C[C@@H]3[C@H](C(=O)OC)[C@H]2OC)cc1OC`, the growth was 64.6%.

`O=C1Nc2ccccc2/C1=C\c1cccc(/C=C2/C(=O)Nc3ccccc32)n1`: the growth was -37.9% (active).

Turning to `NC(=O)CN1CCN(c2ccccc2Cl)CC1`, the growth is 108%.

In the case of `CSc1nnc2c(=O)n(C)c(=O)n(C)c2n1`, the growth was 111%.

As for `NC(=O)c1cccc(-c2ccccc2N2CCCCC2)c1`, the growth is 97.2%.

Take `COc1cnccc1-c1nc2ccc3[nH]ncc3c2c2c1CCCC2`: the growth was 18.2%.

Consider `c1ccc(-c2nnc(Nc3ccc4c(c3)OCCO4)o2)c(NCc2ccncc2)c1`, for which the growth is 35.4%.

On to `CNC(=O)Nc1ccc(-c2nc(N3CCOCC3)nc3c2cnn3C2CCOCC2)cc1`, for which the growth is -24.3% (active).

For the molecule `O=C(N/N=C/c1ccc(O)c(O)c1)c1sc2ccccc2c1Cl`, the growth is 98.3%.

Regarding `COc1cc(C2CC(c3cccc(Nc4ccncc4)c3)=NN2c2ccccc2)cc(OC)c1OC` (stereo not given), the growth was 71.2%.

As for `Nc1ccccc1NC(=O)c1ccc(CN2CCC/C(=C\c3cccc(Cl)c3)C2=O)cc1`, the growth was 20.4%.

For the molecule `C[C@H]1[C@H](C)CC[C@]2(CO)CC[C@]3(C)C(=CC[C@@H]4[C@@]5(C)CCCNC(C)(C)[C@@H]5CC[C@]43C)[C@H]12`, the growth was 19.4%.

On to `O=c1[nH]nc(-c2ccc(Br)cc2)cc1Cc1ccc(O)cc1`, for which the growth was 51.7%.

With `CC1(C)CC[C@]2(C(=O)NCC#CCN3CCOCC3)CC[C@]3(C)C(=CC[C@@H]4[C@@]5(C)Cc6c([nH]c7ccccc67)C(C)(C)[C@@H]5CC[C@]43C)[C@@H]2C1`, the growth is 96.8%.

In the case of `COc1ccc(C(=O)/C=C/c2cn(Cc3ccc(Cl)cc3)c3ccccc23)cc1`, the growth is 89%.

The values above are taken from PubChem BioAssay (NCI).
